Screening data: PubChem BioAssay, National Center for Advancing Translational Sciences (NCATS)
NS1 inh – influenza NS1 inhibition; 270,000 compounds, 0.4% hits; Potency, µM (highest dose often 46.1 µM), without a hit: top-dose activity, positive = more growth; calls by dose curve; further: actives are rising curves; nearly all actives have a fitted effect of over 50% in size
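OD600 was taken as the measure of yeast growth restored by compound in an NS1-expressing S. cerevisiae strain. Cells had been washed out of glucose medium and diluted 1:100 into galactose -URA medium, pH 6.0.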
AMA1-RON2 inh – inhibitors of Plasmodium falciparum AMA1-RON2 interaction | 360,000 compounds, 0.2% hits | Potency, µM (top dose mostly 58.2 µM), for inactives: at the highest dose activity change, negative = inhibition, most hits filed as inhibitors | AID 720542 | AlphaScreen AMA1-biotinylated RON2 peptide binding;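 further: 0% = vehicle wells and -100% = peptide control; nearly all actives have a fitted effect of over 45% in size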
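AMA1 (3D7) with his tag at 25 nM final met compounds first, then biotinylated RON2 peptide at 25 nM; detection used donor plus acceptor beads, 10 µg/mL apiece, read by AlphaScreen after 30 min at room temperature.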
HCV inhibitor – inhibitors of hepatitis C virus infection; Huh7.5.1 HCVcc-Cre infection, luciferase reporter, 44 h; Potency, µM (highest dose often 41.8 µM), for the others: at the top dose activity change, negative = inhibition, usual class: inhibitors; 340,000 compounds, 3.4% hits; AID 651820; further: on the % scale 0 is the no-effect control and ±100 the full control effect
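Cells (1,000/well) were plated 4 h before compound, then infected with HCVcc-Cre virus (~0.5 moi). After 44 h further culture, infection was read as luciferase luminescence following a 15 min substrate incubation at room temperature.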
Pf growth 96h – inhibits malaria parasite growth, 96 h; P. falciparum luciferase reporter growth, 96 h; Potency, µM (highest dose often 28.7 µM), for inactives: at the highest dose activity change, negative = inhibition, hits mostly inhibitors; AID 504834; 320,000 compounds, 6.9% hits; further: on the % scale 0 is the no-effect control and ±100 the full control effect
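P. falciparum expressing integrated firefly luciferase grown in erythrocytes (2% hematocrit, 0.05% parasitemia final) with compounds for 96 hours at 37 C, 5% CO2. Growth inhibition read as loss of luminescence after adding luciferase detection reagent.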
SARS PLpro yeast – SARS-CoV PLP inhibition in yeast | S. cerevisiae expressing SARS-CoV PLpro, growth rescue | Potency, µM (titrated, usually from 32.9 µM), for the others: at the highest dose activity, positive = growth rescue, hits mostly activators | AID 485353 | 330,000 compounds, 0.19% hits; calls by dose curve; further: 0% is about no effect; nearly all actives have a fitted effect of over 55% in size
Pf growth 48h – P. falciparum growth inhibition at 48 hours (one generation). P. falciparum luciferase growth in erythrocytes, 48 h. 310,000 compounds, 5.9% hits. Potency, µM (doses to about 28.7 µM), for the others: at the top dose activity change, negative = inhibition, actives largely listed as inhibitors; further: on the % scale 0 is the no-effect control and ±100 the full control effect
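A one-generation exposure of luciferase-tagged malaria parasites in RPMI 1640/Albumax erythrocyte culture, 37 C and 5% CO2. Inhibition is inferred from decreased luminescence after adding detection reagent.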
* marks the source's active call; other numbers are inactive results; [ ] = another dose, or the depositor's remark. Compounds with a hit are over-represented: about 12% of the library has one in this group of screens. Unless noted, the call rests on the fitted dose curve; in most records, active means well fitted curve in the direction sought with a large enough effect; inconclusive means small, poorly fitted or top-dose-only effect, or another doubt; inactive means no such curve, though single readings can be large; an effect the other way counts as inactive or inconclusive. Potency means the concentration at half of the fitted maximal effect.

How did C[C@]12CC[C@@H]3[C@H](CCC4=CC(=O)CC[C@]43C)[C@]1(O)CC[C@@]2(O)C(=O)CO do in these assays?
NS1 inh: 0%

How did CNC(=O)c1c(NC(=O)c2ccc(S(=O)(=O)N3CCCc4ccccc43)cc2)sc2c1CCN(C)C2 do in these assays?
NS1 inh: 8%; AMA1-RON2 inh: -12%; HCV inhibitor: inconclusive; Pf growth 96h: inconclusive; SARS PLpro yeast: -2%; Pf growth 48h: inconclusive

Results for COC(=O)c1ccc(N2CCCCC2)c(NC(=O)c2ccco2)c1 ?
NS1 inh: 0%; AMA1-RON2 inh: -17%; HCV inhibitor: 1.4µM*; Pf growth 96h: -1%; SARS PLpro yeast: 1%; Pf growth 48h: inconclusive

How did O=C(CNc1ccc(C(F)(F)F)cc1)Nc1cccc(S(=O)(=O)N2CCCC2)c1 do in these assays?
AMA1-RON2 inh: 4%; HCV inhibitor: inconclusive; Pf growth 96h: inconclusive; SARS PLpro yeast: 2%; Pf growth 48h: inconclusive

What do the screens show for `CN1c2ccccc2N(C)C1c1ccc2c(c1)OCO2`?
NS1 inh: -1%; AMA1-RON2 inh: 0%; HCV inhibitor: 5%; Pf growth 96h: 28%; SARS PLpro yeast: 2%; Pf growth 48h: 4.7µM*

What do the screens show for `CC(Cc1ccccc1)NC(=O)c1cc([N+](=O)[O-])ccc1Cl` (configuration not stated)?
NS1 inh: -1%; AMA1-RON2 inh: 1%; HCV inhibitor: -23%; Pf growth 96h: inconclusive; SARS PLpro yeast: 0%; Pf growth 48h: inconclusive

What do the screens show for `COc1cccc(Nc2nnc(SCC3CCCCO3)s2)c1` (configuration not stated)?
AMA1-RON2 inh: -7%; HCV inhibitor: -1%; Pf growth 96h: inconclusive; SARS PLpro yeast: -7%; Pf growth 48h: 7%

How did N#Cc1ccccc1OCC(=O)OCC(=O)NC1CCS(=O)(=O)C1 (configuration not stated) do in these assays?
AMA1-RON2 inh: 1%; HCV inhibitor: 9%; Pf growth 96h: 5%; SARS PLpro yeast: -12%[6.58 µM]; Pf growth 48h: -7%

What do the screens show for `CC(=O)Nc1ccc(S(=O)(=O)NCCC(=O)N2CCN(C(c3ccccc3)c3ccccc3)CC2)cc1`?
AMA1-RON2 inh: -1%; HCV inhibitor: 11%; Pf growth 96h: 10µM*; SARS PLpro yeast: -6%; Pf growth 48h: 12µM*

How did CN1CCN(C2CCCCC2NS(=O)(=O)c2ccccc2)CC1 (configuration not stated) do in these assays?
NS1 inh: -2%; AMA1-RON2 inh: 16%; HCV inhibitor: 11%; Pf growth 96h: inconclusive; SARS PLpro yeast: -4%; Pf growth 48h: 2%

How did COc1ccc(N2CCN(C(CNC(=O)C3CCCCC3)c3ccco3)CC2)cc1 (configuration not stated) do in these assays?
AMA1-RON2 inh: -13%; HCV inhibitor: -2%; Pf growth 96h: inconclusive; SARS PLpro yeast: 3%; Pf growth 48h: 13µM*

What do the screens show for `Cc1ccc(-c2cc(C(=O)OCn3nnc4ccccc4c3=O)c3ccccc3n2)cc1`?
NS1 inh: 4%; AMA1-RON2 inh: 7%; HCV inhibitor: -3%; Pf growth 96h: 16%; SARS PLpro yeast: 3%; Pf growth 48h: -21%

Results for CC(=O)Nc1ccc(Oc2cncc(Cl)c2)nc1 ?
NS1 inh: 0%; AMA1-RON2 inh: 2%; HCV inhibitor: -11%; Pf growth 96h: 26%; SARS PLpro yeast: -1%; Pf growth 48h: 10%

Results for O=C(Nc1ccc2c(c1)OCO2)[C@@H]1[C@@H]2C(=O)N(C3CCCCC3)C(=O)[C@@H]2C2c3ccccc3C=CN21 (some centres not stated) ?
NS1 inh: 15%; HCV inhibitor: 11%; Pf growth 96h: -11%; SARS PLpro yeast: 1%; Pf growth 48h: inconclusive

How did COc1ccc(Br)cc1CNC(=O)CCCc1cn(C)c2ccccc12 do in these assays?
NS1 inh: 8%; AMA1-RON2 inh: inconclusive; HCV inhibitor: inconclusive; Pf growth 96h: 12µM*; SARS PLpro yeast: -7%; Pf growth 48h: -7%

What do the screens show for `Cc1cc(C)c2cc(CN(Cc3nnnn3C3CCCCC3)CC3CCCO3)c(=O)[nH]c2c1` (configuration not stated)?
NS1 inh: -16%; AMA1-RON2 inh: 0%; HCV inhibitor: inconclusive; Pf growth 96h: 4%[5.75 µM]; SARS PLpro yeast: 1%; Pf growth 48h: 13µM*

What do the screens show for `O=C(O)Cn1nc(-c2ccc(Cl)cc2)ccc1=O`?
NS1 inh: 0%; AMA1-RON2 inh: -5%; HCV inhibitor: 11%; Pf growth 96h: 13µM*; SARS PLpro yeast: 2%; Pf growth 48h: 3%[0.00184 µM]

How did Cc1ccc2nc(C)cc(C(=O)OCC(=O)Nc3cccnc3Cl)c2c1 do in these assays?
AMA1-RON2 inh: -6%; HCV inhibitor: 1%; Pf growth 96h: 2%; SARS PLpro yeast: -3%; Pf growth 48h: inconclusive

How did COc1ccc(Cl)cc1NCC(=O)Nc1ccc(OC)c(S(=O)(=O)N2CCCCC2)c1 do in these assays?
AMA1-RON2 inh: -18%; HCV inhibitor: inconclusive; Pf growth 96h: inconclusive; SARS PLpro yeast: 0%; Pf growth 48h: 9.3µM*

What do the screens show for `CSc1nc(N)nc(SCCS(=O)(=O)c2ccc(Cl)cc2)c1C#N`?
NS1 inh: 6%; AMA1-RON2 inh: -6%; HCV inhibitor: 10µM*; Pf growth 96h: 13%; SARS PLpro yeast: -5%; Pf growth 48h: -17%

Results for CCOc1ccc(-n2c(C)cc(/C=C3/C(=N)N4C(=NC3=O)SN=C4S(C)(=O)=O)c2C)cc1 ?
AMA1-RON2 inh: -10%; HCV inhibitor: -4%; Pf growth 96h: 8.3µM*; SARS PLpro yeast: 1%; Pf growth 48h: inconclusive

What do the screens show for `Cc1nc(CCNC(=O)C2CCC(=O)N(Cc3ccc(Cl)cc3)C2)sc1C` (configuration not stated)?
NS1 inh: -7%; AMA1-RON2 inh: 0%; HCV inhibitor: 4%; Pf growth 96h: 23%; SARS PLpro yeast: 3%; Pf growth 48h: inconclusive

Results for Cn1c(=O)c2c(nc(NCc3ccc4c(c3)OCO4)n2Cc2ccc(F)cc2)n(C)c1=O ?
NS1 inh: -21%; AMA1-RON2 inh: inconclusive; HCV inhibitor: 11µM*; Pf growth 96h: 13µM*; SARS PLpro yeast: -3%; Pf growth 48h: 12µM*

What do the screens show for `COc1cccc(NC(=O)CN(C)C(=O)c2ccc(COc3ccccc3)o2)c1`?
AMA1-RON2 inh: -5%; HCV inhibitor: 0%; Pf growth 96h: 15µM*; SARS PLpro yeast: -6%; Pf growth 48h: 15µM*
